Assay outcomes deposited in PubChem BioAssay by National Center for Advancing Translational Sciences (NCATS).
Shown are actives, neighbours in structure and some others; about 7.8% of the full set was active somewhere.
Marburg entry inh: Marburg virus entry inhibition; Marburg virus pseudotyped entry inhibition, cell reporter; Potency, µM (highest dose often 37.8 µM), hits mostly inhibitors; hit rate 1.8% among 300,000; calls by dose curve; tested in HEK293 cells
VACV mCherry inh: vaccinia inhibition (mCherry reporter) | Vaccinia virus mCherry reporter infection, fluorescence | Potency, µM (series often up to 36.5 µM), usual class: inhibitors | hit rate 0.63% among 310,000; calls by dose curve; tested in A549 cells; also: nearly all actives have a fitted effect of over 35% in size
HCV inh: HCV inhibition. Huh7.5.1 HCVcc-Cre infection, luciferase reporter, 44 h. Potency, µM (titrated, usually from 41.8 µM), actives largely listed as inhibitors. hit rate 3.4% among 340,000. AID 651820; active = well fitted inhibition curve with a large enough effect; inconclusive = small, poorly fitted or top-dose-only effect, or another doubt; inactive = no such curve, though single readings can be large or run the other way
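Infectious HCVcc-Cre (~0.5 moi) was added to cells just after compound, with cells seeded 4 h earlier at 1,000 per well. Luciferase activity after 44 h culture reported infection; substrate was incubated 15 min at room temperature before reading.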
Vaccinia Venus: inhibitors of vaccinia virus (Venus reporter); Vaccinia virus Venus reporter expression, fluorescence; Potency, µM (doses to about 36.5 µM), usual class: inhibitors; hit rate 0.46% among 330,000; AID 720580; calls by dose curve; tested in A549 cells; also: nearly all actives have a fitted effect of over 30% in size
HCMV inh: blocks human cytomegalovirus replication | HFF cells, HCMV-luciferase reporter, 72 h; stronger effect = lower value | activity change, negative = inhibition, % at 57.5 µM | hit rate 4.5% among 410,000; in the data active = activity change below about -60%; inconclusive = no clear call, values can overlap the other calls; inactive = above about -39%
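Luciferase read-out from HCMV-luciferase-infected HFFs (MOI 1 PFU/cell) 72 h post infection at 37C; compounds added after 16 h cell attachment; activity normalized between buffer-only basal and Salinomycin (10uM) inhibitor controls.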
Lassa entry inh: Lassa virus entry inhibition | Lassa virus pseudotype entry inhibition, cell reporter | Potency, µM (highest dose often 37.9 µM), usual class: inhibitors | hit rate 1.2% among 300,000; calls by dose curve; tested in HEK293 cells; also: nearly all actives have a fitted effect of over 50% in size
Each line names hits and unclear results; the compound was inactive in the other large screens; ! = a repeat was not active.

COC(=O)c1cc(NC(=S)NCc2ccc(Cl)cc2)cc(C(=O)OC)c1	HCV inh inconclusive, HCMV inh -76
Cc1ccc(NC(=O)c2csc(-c3ccccc3)c2C)cc1	Marburg entry inh 13µM, Lassa entry inh 6.5µM (no result: VACV mCherry inh, Vaccinia Venus)
C=CCN1c2ccccc2[C@]23CCC(=O)N(CCc4ccccn4)C2=NC(C(=O)OC)=C(C(=O)OC)[C@H]13	none (no result: VACV mCherry inh, HCV inh, Vaccinia Venus, HCMV inh, Lassa entry inh)
CCOC(=O)[C@]12Cc3c(cc(OC)c(OC)c3OC)[C@H]1N(C1CCCCC1)C(=O)c1cc(OC)ccc12	VACV mCherry inh inconclusive, Vaccinia Venus inconclusive, HCMV inh -99.3 (no result: Marburg entry inh, HCV inh, Lassa entry inh)
O=C(NCCc1ccc(Cl)cc1)C(=O)NCC(c1ccco1)S(=O)(=O)c1ccc(Cl)cc1 (stereo not drawn)	VACV mCherry inh inconclusive, Vaccinia Venus inconclusive, HCMV inh -81 (no result: Marburg entry inh, HCV inh)
CCN(CC)S(=O)(=O)c1ccc(NC(=O)c2c(C)oc3ncnc(N4CCOCC4)c23)cc1	none (no result: Marburg entry inh, HCV inh)
CC(C)Oc1ccccc1C1CC(=O)Nc2cc3c(cc21)OCO3 (stereo not drawn)	Marburg entry inh 6.51µM, HCV inh 11.2µM, HCMV inh -100.9, Lassa entry inh inconclusive (no result: VACV mCherry inh, Vaccinia Venus)
CCCCn1c(N)c(N(CC(C)C)C(=O)C2CC(=O)N(c3ccc4c(c3)OCCO4)C2)c(=O)[nH]c1=O (stereo not drawn)	Marburg entry inh inconclusive, HCV inh inconclusive
Cc1cc(N2CCN(C)CC2)n2nc(-c3ccc(Cl)cc3)nc2n1	VACV mCherry inh 7.9µM, Vaccinia Venus inconclusive (no result: Marburg entry inh, Lassa entry inh)
O=C(/C=C/c1ccc(Br)cc1)c1ccc(NC2=NCCCS2)cc1	Marburg entry inh inconclusive, HCV inh inconclusive, HCMV inh -100.2, Lassa entry inh inconclusive (no result: VACV mCherry inh, Vaccinia Venus)
O=C(NCCc1ccccc1)c1cc(-c2ccccc2)nc2n[nH]c(-c3ccccc3)c12	VACV mCherry inh inconclusive (no result: HCV inh)
Cc1ccc(NCc2cccn2-c2nnc(N3CCC(C(=O)NC(C)C)CC3)s2)cc1	none (no result: HCV inh, Lassa entry inh)
CCO[C@H](c1cc(OC)cc([N+](=O)[O-])c1OC)[C@H](C)[C@@H](OC)[C@H](C)/C=C/CC(=O)OC	none (no result: VACV mCherry inh, HCV inh, Vaccinia Venus, HCMV inh, Lassa entry inh)
COc1cccc(/C=C/C(=O)c2ccc(NC3=NCCCS3)cc2)c1	Marburg entry inh inconclusive
CCOC(=O)C1=CCN(S(=O)(=O)c2ccc(C)cc2)C1c1ccc(C)cc1 (stereo not drawn)	none (no result: Marburg entry inh, HCV inh, Lassa entry inh)
CC(C)(CNC(=O)c1cc([N+](=O)[O-])ccc1N1CCC(Cc2ccccc2)CC1)N1CCOCC1	HCV inh inconclusive, HCMV inh -63 (no result: Marburg entry inh, VACV mCherry inh, Vaccinia Venus, Lassa entry inh)
COc1ccc(NC(=O)C2CCN(c3cc(C)nc4c(-c5ccc(Cl)cc5)c(C)nn34)CC2)cc1	none (no result: HCV inh)
COc1ccccc1C(=O)OCc1cc(=O)n2nc(C3CC3)sc2n1	HCMV inh inconclusive (no result: Marburg entry inh, HCV inh)
COc1cnc(-c2ccccn2)nc1Oc1ccc(Cl)c2ccccc12	Marburg entry inh inconclusive, HCV inh inconclusive, HCMV inh -100, Lassa entry inh inconclusive (no result: VACV mCherry inh, Vaccinia Venus)
CCn1c2ccccc2c2cc(C3C(C#N)=C(C)NC(C)=C3C#N)ccc21	HCV inh 11µM
CCC1CCCCN1CCCNC(=O)CSc1nc2nc(C)c(Cc3ccc(C)cc3)c(C)n2n1 (stereo not drawn)	Marburg entry inh 11µM, HCV inh inconclusive, Lassa entry inh inconclusive
CCN(Cc1ccncc1)Cc1nc(Cc2ccccc2Cl)no1	HCV inh 11µM, HCMV inh -61 (no result: Marburg entry inh, VACV mCherry inh, Vaccinia Venus, Lassa entry inh)
Cc1ccc(NC(=O)COc2cccc(-n3cnnn3)c2)cc1S(=O)(=O)N1CCOCC1	HCV inh 11µM (no result: Marburg entry inh, VACV mCherry inh, Vaccinia Venus, Lassa entry inh)
COc1ccccc1NNC(=O)c1cc(C(C)(C)C)nn1Cc1ccccc1	Marburg entry inh inconclusive, Lassa entry inh inconclusive
COCCNC(=O)[C@H]1[C@H](CO)[C@H]2Cn3c(ccc(-c4ccc(F)cc4)c3=O)[C@@H]1N2C(=O)NC(C)C	none (no result: Marburg entry inh, VACV mCherry inh, HCV inh, Vaccinia Venus, Lassa entry inh)
CCOc1ccc(Cn2c(CNS(=O)(=O)c3ccc(Cl)s3)nc3cccnc32)cc1	HCMV inh inconclusive (no result: Marburg entry inh, HCV inh)
CCCCSc1nc2c(cc1C#N)CCC2	HCV inh 22.4µM, Lassa entry inh inconclusive
O=C(Nc1ccc(S(=O)(=O)N2CCCCC2)cc1)c1ccc(CN2CCc3ccccc3C2)cc1	Marburg entry inh inconclusive, HCV inh 35µM, Vaccinia Venus inconclusive, HCMV inh -74, Lassa entry inh inconclusive (no result: VACV mCherry inh)
CC1CC(C)CN(C(=O)c2ccc(S(=O)(=O)N3CC(C)CC(C)C3)cc2)C1 (stereo not drawn)	Marburg entry inh inconclusive, HCMV inh -65, Lassa entry inh inconclusive
CC(C)c1ccc(C(=O)Nc2cccc3cccnc23)cc1	none (no result: HCV inh)
CN(C)CCCNC(=S)N(Cc1cccs1)Cc1cc2cc3c(cc2[nH]c1=O)OCCO3	Marburg entry inh 23.1µM, HCV inh 2.51µM, Lassa entry inh inconclusive
CCOc1ccc(NCc2cccn2-c2nnc(N3CCC(C(=O)NCCCN4CCCCC4C)CC3)s2)cc1 (stereo not drawn)	HCV inh inconclusive, HCMV inh -66 (no result: Marburg entry inh, VACV mCherry inh, Vaccinia Venus, Lassa entry inh)
Cc1cccc(NC(=O)COC(=O)CCCC2=NS(=O)(=O)c3ccccc3N2)c1	HCMV inh -104!, Lassa entry inh inconclusive
CCCCS(=O)(=O)/C=C\C=C/S(=O)(=O)CCCC	Marburg entry inh inconclusive, HCV inh 2.5µM, Vaccinia Venus 11µM, Lassa entry inh 11µM (no result: VACV mCherry inh, HCMV inh)
Cc1cc(C)cc(-n2ncc3c2CCCC3NC(=O)c2ccccc2)c1 (stereo not drawn)	none (no result: Marburg entry inh, HCV inh, Lassa entry inh)
Cc1cc(C(C)(C)C)cc(C)c1S(=O)(=O)N1CC(=O)Nc2ccccc21	HCV inh inconclusive, HCMV inh inconclusive, Lassa entry inh 11µM
CCOC(=O)C1CCCN(C(=O)C2CCN(c3nnc(C)c4c(C)n(-c5ccccc5)nc34)CC2)C1 (stereo not drawn)	none (no result: Marburg entry inh, HCV inh)
